Reference: PubChem BioAssay AID1159580 (chemical genetic matrix, 2015)
Where “and” joins values, the source holds several entries; their conditions need not be identical. Identical values can stand only once. The campaign covered roughly 5,500 compounds. About 2,000 (36%) were called active. Another 18% or so got no clear call; they are omitted. Cut-off read from the data, not from the text of the source: active = normalized growth mostly below about 0.91 (no sharp cut-off); inconclusive = no clear call, values can overlap the other calls; inactive = mostly above about 0.92. This is one part of the list.

Assay: chemical genetic growth profiling, strain panel (AID 1159580);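 note: tested at 20 µM; growth read once vehicle control cultures reached saturation at 30 °C; 1 = growth at the plate median or of vehicle wells; lower values mean less growth of the strain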
Conditions: S. cerevisiae deletion strains, growth OD

O=C(CCCN1CCC(O)(c2ccc(Cl)cc2)CC1)c1ccc(F)cc1
normalized growth (locus YAL013W, strain DEP1, stronger effect = lower value): 0.797 (active) | normalized growth (locus YAL021C, strain ccr4, stronger effect = lower value): 0.903 (active) | normalized growth (locus YAL026C, strain drs2, stronger effect = lower value): 0.0861 (active) | normalized growth (locus YAL030W, strain snc1, stronger effect = lower value): 0.991 (inactive) | normalized growth (locus YAL040C, strain CLN3, stronger effect = lower value): 1.02 (inactive) | normalized growth (locus YBL061C, strain skt5, stronger effect = lower value): 0.951 (inactive) | normalized growth (locus YBR009C, strain hhf1, stronger effect = lower value): 0.889 (active) | normalized growth (locus YBR021W, strain FUR4, stronger effect = lower value): 0.535 (active) | normalized growth (locus YBR023C, strain chs3, stronger effect = lower value): 0.919 (inactive) | normalized growth (locus YBR171W, strain sec66, stronger effect = lower value): 1.03 (inactive) | normalized growth (locus YBR229C, strain ROT2, stronger effect = lower value): 0.981 (inactive) | normalized growth (locus YBR231C, strain swc5, stronger effect = lower value): 0.815 (active) | normalized growth (locus YBR279W, strain paf1, stronger effect = lower value): 0.918 (active) | normalized growth (locus YCL011C, strain gbp2, stronger effect = lower value): 0.948 (inactive) | normalized growth (locus YCL016C, strain dcc1, stronger effect = lower value): 0.902 (active) | normalized growth (locus YCL029C, strain bik1, stronger effect = lower value): 0.945 (inactive) | normalized growth (locus YCL061C, strain MRC1 (second series), stronger effect = lower value): 0.979 (inactive) | normalized growth (locus YCL061C, strain MRC1, stronger effect = lower value): 1.01 (inactive) | normalized growth (locus YCL069W, strain vba3, stronger effect = lower value): 0.985 (inactive) | normalized growth (locus YCR088W, strain abp1, stronger effect = lower value): 1.03 (inactive) | normalized growth (locus YDL005C, strain med2, stronger effect = lower value): 1.03 (inactive) | normalized growth (locus YDL035C, strain GPR1, stronger effect = lower value): 0.803 (active) | normalized growth (locus YDL040C, strain nat1, stronger effect = lower value): 1.02 (inactive) | normalized growth (locus YDL074C, strain BRE1, stronger effect = lower value): 0.739 (active) | normalized growth (locus YDL101C, strain DUN1, stronger effect = lower value): 0.921 (inactive) | normalized growth (locus YDL185W, strain tfp1, stronger effect = lower value): 1.01 (inactive) | normalized growth (locus YDL192W, strain arf1, stronger effect = lower value): 0.751 (active) | normalized growth (locus YDR001C, strain nth1, stronger effect = lower value): 1.04 (inactive) | normalized growth (locus YDR069C, strain doa4, stronger effect = lower value): 0.837 (active) | normalized growth (locus YDR101C, strain arx1, stronger effect = lower value): 0.904 (active) | normalized growth (locus YDR137W, strain rgp1, stronger effect = lower value): 1.04 (inactive) | normalized growth (locus YDR150W, strain NUM1, stronger effect = lower value): 0.949 (inactive) | normalized growth (locus YDR159W, strain sac3, stronger effect = lower value): 1.02 (inactive) | normalized growth (locus YDR162C, strain NBP2, stronger effect = lower value): 0.747 (active) | normalized growth (locus YDR195W, strain ref2): 1.46 [resistant] (active) | normalized growth (locus YDR297W, strain sur2, stronger effect = lower value): 0.972 (inactive) | normalized growth (locus YDR318W, strain mcm21, stronger effect = lower value): 0.838 (active) | normalized growth (locus YDR334W, strain swr1, stronger effect = lower value): 1.04 (inactive) | normalized growth (locus YDR335W, strain msn5, stronger effect = lower value): 0.984 (inactive) | normalized growth (locus YDR363W, strain ESC2, stronger effect = lower value): 0.886 (inactive) | normalized growth (locus YDR388W, stronger effect = lower value): 0.413 (active) | normalized growth (locus YDR392W, strain spt3, stronger effect = lower value): 0.281 (active) | normalized growth (locus YDR502C, strain sam2, stronger effect = lower value): 0.814 (active) | normalized growth (locus YEL003W, strain gim4, stronger effect = lower value): 0.909 (active) | normalized growth (locus YEL037C, strain rad23, stronger effect = lower value): 0.998 (inactive) | normalized growth (locus YEL061C, strain CIN8 (second series), stronger effect = lower value): 1.02 (inactive) | normalized growth (locus YEL061C, strain CIN8, stronger effect = lower value): 0.923 (active) | normalized growth (locus YER002W, strain NOP16, stronger effect = lower value): 1.01 (inactive) | normalized growth (locus YER015W, strain faa2, stronger effect = lower value): 0.987 (inactive) | normalized growth (locus YER016W, strain bim1, stronger effect = lower value): 0.943 (inactive) | normalized growth (locus YER110C, stronger effect = lower value): 0.977 (inactive) | normalized growth (locus YER111C, strain swi4, stronger effect = lower value): 1.02 (inactive) | normalized growth (locus YER155C, strain BEM2 (second series), stronger effect = lower value): 0.42 (active) | normalized growth (locus YER155C, strain BEM2, stronger effect = lower value): 1.01 (inactive) | normalized growth (locus YER167W, strain BCK2, stronger effect = lower value): 0.839 (active) | normalized growth (locus YFR010W, strain ubp6, stronger effect = lower value): 0.867 (active) | normalized growth (locus YGL078C, strain dbp3, stronger effect = lower value): 0.978 (inactive) | normalized growth (locus YGL086W, strain mad1, stronger effect = lower value): 0.837 (active) | normalized growth (locus YGL167C, strain pmr1, stronger effect = lower value): 0.963 (inactive) | normalized growth (locus YGL173C, strain kem1, stronger effect = lower value): 0.951 (inactive) | normalized growth (locus YGL227W, strain vid30, stronger effect = lower value): 1.05 (inactive) | normalized growth (locus YGL240W, strain doc1, stronger effect = lower value): 0.979 (inactive) | normalized growth (locus YGL248W, strain PDE1, stronger effect = lower value): 0.661 (active) | normalized growth (locus YGL253W, strain hxk2, stronger effect = lower value): 0.859 (active) | normalized growth (locus YGR078C, strain PAC10, stronger effect = lower value): 0.855 (inactive) and 0.989 (inactive) | normalized growth (locus YGR135W, strain pre9, stronger effect = lower value): 0.73 (active) | normalized growth (locus YGR229C, strain SMI1, stronger effect = lower value): 0.324 (active) | normalized growth (locus YGR252W, strain gcn5, stronger effect = lower value): 0.368 (active) | normalized growth (locus YHR013C, strain ard1, stronger effect = lower value): 0.807 (active) | normalized growth (locus YHR027C, strain rpn1, stronger effect = lower value): 0.899 (active) | normalized growth (locus YHR030C, strain SLT2, stronger effect = lower value): 0.794 (active) and 0.973 (inactive) | normalized growth (locus YHR079C, strain IRE1 (second series), stronger effect = lower value): 0.928 (inactive) | normalized growth (locus YHR079C, strain IRE1, stronger effect = lower value): 0.979 (inactive) | normalized growth (locus YHR094C, strain hxt1, stronger effect = lower value): 1.03 (inactive) | normalized growth (locus YHR129C, strain ARP1, stronger effect = lower value): 0.926 (inactive) | normalized growth (locus YHR142W, strain chs7, stronger effect = lower value): 0.85 (active) | normalized growth (locus YHR200W, strain rpn10, stronger effect = lower value): 0.98 (inactive) | normalized growth (locus YIL066C, strain RNR3, stronger effect = lower value): 0.846 (active) | normalized growth (locus YIL073C, strain SPO22, stronger effect = lower value): 1.25 (inactive) | normalized growth (locus YIL125W, strain kgd1, stronger effect = lower value): 1.02 (inactive) | normalized growth (locus YIR030C, strain dcg1, stronger effect = lower value): 0.979 (inactive) | normalized growth (locus YJL092W, strain hpr5, stronger effect = lower value): 0.986 (inactive) | normalized growth (locus YJL095W, strain BCK1 (second series), stronger effect = lower value): 0.899 (active) | normalized growth (locus YJL095W, strain BCK1, stronger effect = lower value): 0.332 (active) and 0.99 (inactive) | normalized growth (locus YJL115W, strain asf1, stronger effect = lower value): 1.01 (inactive) | normalized growth (locus YJL129C, strain trk1, stronger effect = lower value): 0.717 (active) | normalized growth (locus YJL134W, strain LCB3, stronger effect = lower value): 0.988 (inactive) | normalized growth (locus YJL154C, strain vps35, stronger effect = lower value): 1.03 (inactive) | normalized growth (locus YJL164C, strain tpk1, stronger effect = lower value): 0.907 (active) | normalized growth (locus YJL166W, strain qcr8, stronger effect = lower value): 0.912 (inactive) | normalized growth (locus YJL168C, strain set2, stronger effect = lower value): 0.995 (inactive) | normalized growth (locus YJL187C, strain SWE1 (second series), stronger effect = lower value): 0.792 (active) | normalized growth (locus YJL187C, strain SWE1, stronger effect = lower value): 0.989 (inactive)
